Results filed as inconclusive are left out. The source made the active and inactive calls. Calls come from the whole dose curve; as a rule, active = well fitted cell-killing curve with a large enough effect; inconclusive = small, poorly fitted or top-dose-only effect, or effect the other way; inactive = flat fitted curve, though single readings scatter. *1 amine or outer side, *2 acyl side, *3 side chain or, on linkers, in order; H or OH if unused. Where a SMILES comes first, the peptide text is derived from it. [ ]: non-standard residue; d: D form. X4 = CC(C)=CCc1cc(C(O)C(N[*:1])C(=O)[*:2])ccc1O
What was measured:
Assay in all cases: Primary qHTS to identify gynecologic anti-cancer compounds using libraries of approved drugs and bioactive compounds (AID 1345084); note: nearly all actives have a fitted effect of over 55% in size
Details in all cases: Gynecologic cancer cell panel viability, ATPlite luminescence, 48 h; series mostly up to 57.5 µM
OV90 = test system: OV90
Summary of the method: (§1)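 Cell viability after 48 h drug treatment, ATPlite luminescence readout; five doses.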

PA-1 = test system: PA-1
Summary of the method: as §1

SKOV3 = test system: SKOV3
Summary of the method: as §1

Tov-21-G = test system: Tov-21-G
Summary of the method: as §1

Tov112D = test system: Tov112D
Summary of the method: as §1
% is set by controls: 0 for no effect and ±100 for the full control effect.

COC(=O)CC(C)(O)CC(=O)OCc1ccc(O[C@@H]2O[C@H](CO)[C@@H](O)[C@H](O)[C@H]2O)cc1 (stereo not given in full)
inactive: Potency (OV90) | Potency (PA-1) | Potency (SKOV3) | Potency (Tov-21-G) | Potency (Tov112D)

COC(=O)c1cc(OC)c(O[C@@H]2O[C@@H](C)[C@H](O)[C@@H](O)[C@H]2O)c(OC)c1
inactive: Potency (OV90) | Potency (PA-1) | Potency (SKOV3) | Potency (Tov-21-G) | Potency (Tov112D)

COc1ccc(C2(O)c3ccccc3NC(=O)C2O)cc1 (stereo not given)
inactive: Potency (OV90) | Potency (PA-1) | Potency (SKOV3) | Potency (Tov-21-G) | Potency (Tov112D)

COc1c2c(cc3c1-c1c(cc4c(c1OC)OCO4)CC(C)C(C)C3)OCO2 (stereo not given)
inactive: Potency (OV90) | Potency (PA-1) | Potency (SKOV3) | Potency (Tov-21-G) | Potency (Tov112D)

CC1OC(OCC2OC(OC3CCC4(C)C(CCC5(C)C4CC=C4C6CC(C)(C)CCC6(C(=O)OC6OC(CO)C(O)C(O)C6O)CCC45C)C3(C)CO)C(O)C(O)C2O)C(O)C(O)C1O (stereo not given)
inactive: activity change, negative = cytotoxicity (OV90) -5.44% [at 11.6 µM] | activity change, negative = cytotoxicity (PA-1) -0.107% [at 11.6 µM] | activity change, negative = cytotoxicity (SKOV3) 24.6% [at 11.6 µM] | activity change, negative = cytotoxicity (Tov-21-G) 2.94% [at 11.6 µM] | activity change, negative = cytotoxicity (Tov112D) -1.29% [at 11.6 µM]

C=C1C(O)C[C@@H]2C(C(=O)O)=CO[C@@H](O[C@@H]3O[C@H](CO)[C@@H](O)[C@H](O)[C@H]3OC(=O)c3ccc(O)cc3)[C@H]12 (stereo not given in full)
inactive: Potency (OV90) | Potency (PA-1) | Potency (SKOV3) | Potency (Tov-21-G) | Potency (Tov112D)

CC1(C)CC2C=C(C(=O)O)C3COC(=O)C(O)(CO)C23C1 (stereo not given)
inactive: Potency (OV90) | Potency (PA-1) | Potency (SKOV3) | Potency (Tov-21-G) | Potency (Tov112D)

CNS(=O)(=O)CC1CCC(N(C)c2ncnc3[nH]ccc23)CC1 (stereo not given)
inactive: Potency (OV90) | Potency (PA-1) | Potency (SKOV3) | Potency (Tov-21-G) | Potency (Tov112D)

COCCOc1ccc(N2CCN(CCn3ncc4c3nc(N)n3nc(-c5ccco5)nc43)CC2)cc1
inactive: Potency (OV90) | Potency (PA-1) | Potency (SKOV3) | Potency (Tov-21-G) | Potency (Tov112D)

COC(=O)C1=CO[C@@H](O[C@@H]2O[C@H](CO)[C@@H](O)[C@H](O)[C@H]2O)[C@H]2[C@@H]1CC(OC)O[C@@H]2C (stereo not given in full)
inactive: Potency (OV90) | Potency (PA-1) | Potency (SKOV3) | Potency (Tov-21-G) | Potency (Tov112D)

CC(O)CO[C@@H]1O[C@H](CO)[C@@H](O)[C@H](O)[C@H]1O (stereo not given in full)
inactive: Potency (OV90) | Potency (PA-1) | Potency (SKOV3) | Potency (Tov-21-G) | Potency (Tov112D)

CC(C)=CCc1cc(C(O)C2NC(=O)CNC(=O)C(Cc3c[nH]c4ccccc34)NC(=O)C3CCCN3C(=O)CNC(=O)C(C(C)C)NC(=O)CNC2=O)ccc1O (stereo not given) (cyclo(G[X4]GVGPW); configuration not given here)
inactive: activity change, negative = cytotoxicity (OV90) 5.8% [at 11.6 µM] | activity change, negative = cytotoxicity (PA-1) -1.16% [at 11.6 µM] | activity change, negative = cytotoxicity (SKOV3) 0% [at 11.6 µM] | activity change, negative = cytotoxicity (Tov-21-G) -4.16% [at 11.6 µM] | activity change, negative = cytotoxicity (Tov112D) -6.73% [at 11.6 µM]

C[C@@H]1O[C@@H](O[C@H]2[C@H](O)[C@@H](O)[C@H](OC3CCC4(C)C5CCC(C)(C(CO)OC6OC(CO)C(O)C(O)C6O)CC5=CCC4C3(C)C)O[C@@H]2CO)[C@H](O)[C@H](O)[C@H]1O (stereo not given in full)
inactive: Potency (OV90) | Potency (PA-1) | Potency (SKOV3) | Potency (Tov-21-G) | Potency (Tov112D)

CN[C@@H]1[C@H](O[C@H]2[C@H](O[C@@H]3[C@@H](O)[C@H](O)[C@@H](N=C(N)N)[C@H](O)[C@H]3N=C(N)N)O[C@@H](C)[C@]2(O)C=O)O[C@@H](CO)[C@H](O)[C@H]1O
inactive: Potency (OV90) | Potency (PA-1) | Potency (SKOV3) | Potency (Tov-21-G) | Potency (Tov112D)

COC(=O)C1=CO[C@@H](O[C@@H]2O[C@H](CO[C@@H]3O[C@H](COC(=O)/C=C/c4cc(OC)c(O)c(OC)c4)[C@@H](O)[C@H](O)[C@H]3O)[C@@H](O)[C@H](O)[C@H]2O)[C@@H]2C(CO)=CC[C@H]12
inactive: Potency (OV90) | Potency (PA-1) | Potency (SKOV3) | Potency (Tov-21-G) | Potency (Tov112D)

COC(=O)c1ccc(OC(CO)C(O)c2ccc(O)c(OC)c2)c(OC)c1 (stereo not given)
inactive: Potency (OV90) | Potency (PA-1) | Potency (SKOV3) | Potency (Tov-21-G) | Potency (Tov112D)

CC(C)S(=O)(=O)N[C@H]1CCOC[C@@H]1c1ccc(-c2ccc(C#N)s2)cc1
inactive: Potency (OV90) | Potency (PA-1) | Potency (SKOV3) | Potency (Tov-21-G) | Potency (Tov112D)

CC1CC(C(O)C(C)(C)O)OC2CC3(C)C4(C)CCC5C(C)(C)C(=O)CCC5(C)C4CCC3(O)C12O (stereo not given)
inactive: Potency (OV90) | Potency (PA-1) | Potency (SKOV3) | Potency (Tov-21-G) | Potency (Tov112D)

COC(=O)C12C(=O)C(C)=C(O)C1(C)C(C)=CC1C3(CO)CCC(O)C(C)(C)C3CCC12C (stereo not given)
inactive: Potency (OV90) | Potency (PA-1) | Potency (SKOV3) | Potency (Tov-21-G) | Potency (Tov112D)

C=C1C(=O)OC2CC(C)=C(C(C)CCCO)C(O)C12 (stereo not given)
inactive: Potency (OV90) | Potency (PA-1) | Potency (SKOV3) | Potency (Tov-21-G) | Potency (Tov112D)

O=C(CCc1nnc2n(Cc3ccc(Cl)cc3)c(=O)c3ccccc3n12)NCCC1=CCCCC1
inactive: Potency (OV90) | Potency (PA-1) | Potency (SKOV3) | Potency (Tov-21-G) | Potency (Tov112D)

— PubChem BioAssay (NCATS)
